# About 83,000 compounds went through this panel and 20% of them were active in at least one assay; those are over-represented in the sample as a whole.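 In brief: 96-well plates, 48 h treatment, single concentration, percent growth endpoint.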 A number with no mark means an inactive call. Active and inactive are the calls of the source. How the source made its calls: active means growth percent below 10; inactive means the rest.
# Key:
# Assay in all cases: NCI-60 one-dose screen, 48 h (100 = growth as untreated, 0 = no growth, -100 = all killed)
# Settings in all cases: 10 µM unless noted
# SK-MEL-2 melanoma = tested on: SK-MEL-2 melanoma
# SN12C renal = tested on: SN12C renal
# UO-31 renal = tested on: UO-31 renal
# TK-10 renal = tested on: TK-10 renal
# ACHN renal = tested on: ACHN renal
# CAKI-1 renal = tested on: CAKI-1 renal
# A498 renal = tested on: A498 renal
# CCRF-CEM leukemia = tested on: CCRF-CEM leukemia
# MOLT-4 leukemia = tested on: MOLT-4 leukemia
# SR leukemia = tested on: SR leukemia
# RPMI-8226 leukemia = tested on: RPMI-8226 leukemia
# OVCAR-8 ovarian = tested on: OVCAR-8 ovarian
# OVCAR-5 ovarian = tested on: OVCAR-5 ovarian
# OVCAR-4 ovarian = tested on: OVCAR-4 ovarian
# SK-OV-3 ovarian = tested on: SK-OV-3 ovarian
# IGROV1 ovarian = tested on: IGROV1 ovarian
# OVCAR-3 ovarian = tested on: OVCAR-3 ovarian
# HS 578T breast = tested on: HS 578T breast
# NCI/ADR-RES ovarian = tested on: NCI/ADR-RES ovarian
# EKVX NSCLC = tested on: EKVX NSCLC
Structure (SMILES),growth (SK-MEL-2 melanoma) [%],growth (SN12C renal) [%],growth (UO-31 renal),growth (TK-10 renal) [%],growth (ACHN renal) [%],growth (CAKI-1 renal),growth (A498 renal) [%],growth (CCRF-CEM leukemia),growth (MOLT-4 leukemia),growth (SR leukemia),growth (RPMI-8226 leukemia) [%],growth (OVCAR-8 ovarian) [%],growth (OVCAR-5 ovarian) [%],growth (OVCAR-4 ovarian),growth (SK-OV-3 ovarian),growth (IGROV1 ovarian) [%],growth (OVCAR-3 ovarian) [%],growth (HS 578T breast) [%],growth (NCI/ADR-RES ovarian) [%],growth (EKVX NSCLC) [%]
C=CCC(O)C=C (stereo not given),106,101,83.1%,96.2,100,97.4%,88.7,94.1%,91.4%,84.4%,105,101,108,106%,94%,103,108,101,103,
Cc1ccc(S(=O)(=O)NC(=O)NCCSSCCNC(=O)NS(=O)(=O)c2ccc(C)cc2)cc1,112,100,90.3%,102,96.2,96.5%,93.1,99.1%,110%,107%,99.8,106,93.6,112%,116%,101,109,97.5,111,
Cc1onc(-c2ccccc2Cl)c1C(=O)Cl,113,95.7,91.2%,110,96.2,93.5%,95.9,90.9%,114%,83.8%,99.9,95.4,103,98%,99%,117,127,102,105,
C/C(=N\N=C(/C)c1cccc([N+](=O)[O-])c1)c1cccc([N+](=O)[O-])c1,90.8,81.7,92.8%,90.8,99.4,99.5%,97.9,96.5%,102%,86.4%,87.7,79.6,97.9,42.1%,,104,58.1,78.8,93.9,
C1C[S+]2CC[S+]1CC2,101,101,106%,97.9,99.2,108%,105,89.9%,100%,101%,95.1,96,107,115%,100%,106,102,108,99.3,
CC(=O)NC(CCc1ccc(Cl)c(Cl)c1)c1cccc(O)c(=O)c1 (stereo not given),17.8,12.4,-20.9% (active),25.8,17.5,-0.0278% (active),36,4.93% (active),4.68% (active),6.21% (active),13.9,13.9,47,24.5%,12.7%,,20.1,54.1,,
COc1ccc2c(Cl)cc(NC(=O)Nc3c(C)cccc3C)nc2c1,106,82.6,14.4%,35,41.9,11.1%,36.1,86.5%,81.6%,,73,61.3,83,-14.7% (active),-6.49% (active),52.3,78.2,57.2,78.2,
NC(=O)NCCO,108,101,94.1%,96.5,107,95.2%,77.1,85%,96.3%,96.2%,101,99.8,106,110%,110%,105,106,94.2,97.7,
Ic1cccs1,97.9,98.9,90.5%,95.8,103,101%,96.5,96%,98.9%,97.9%,106,99.2,107,102%,115%,,107,98.8,98.8,
Cc1ccc(C)c2c1CCC2=O,122,102,90.6%,105,102,95.9%,56.8,-32.7% (active),121%,132%,84.1,104,95.8,105%,121%,117,96.7,92.6,101,
COc1ccc(C2CC(c3ccccc3)=Nc3ccccc3S2)cc1 (stereo not given),85.6,103,57.5%,113,103,84%,91.8,85.2%,77.6%,49%,82.1,115,116,97.2%,95.3%,92,93.3,102,94.7,
O=S1(=O)c2ccccc2Oc2ccccc21,100,96.8,93.9%,101,99.7,92.9%,99.7,127%,111%,101%,110,99.6,96.3,100%,104%,105,114,106,108,
NS(=O)(=O)c1cc(=O)[nH]c(=O)[nH]1,,108,100%,113,104,111%,190,103%,148%,135%,118,114,112,110%,108%,121,116,102,109,112
O=[N+]([O-])c1c(Cl)ncnc1Cl,110,111,101%,107,94.8,,90,99.1%,,96%,96.2,104,85.7,103%,104%,117,105,,118,
CC(=O)OC(C)c1cccc(C#N)c1 (stereo not given),110,99.1,85.1%,110,113,101%,,97.7%,102%,104%,102,103,104,109%,93.8%,115,111,106,106,
CSc1nc2[nH]ncc2c(=O)[nH]1,111,101,101%,104,110,103%,,118%,110%,,119,106,97.7,123%,107%,112,97.3,92,99.1,
O=c1[nH]c(=O)c2cc(Cl)cc(Cl)c2[nH]1,,91,75.3%,97.6,103,92%,121,99.6%,95.7%,94.3%,104,101,116,101%,118%,90.6,126,,131,92.7
O=C(OC1CCCC1)c1ccccc1Cl,,108,93.2%,100,104,101%,86.6,107%,110%,104%,102,111,96.2,107%,108%,106,112,91.7,108,111
